Assay results published in ChEMBL document CHEMBL4513216, “Probing the Open Global Health Chemical Diversity Library for Multistage-Active Starting Points for Next-Generation Antimalarials” (ACS Infect Dis, 2020).
Out of some 68,000 compounds screened, about 2,700 (4%) showed an effect of 50% or more. The sample as a whole holds a higher share of strong results than the screen did.

test system: Plasmodium berghei; assay: Screen against P. berghei liver stage (PbLuc), transformed with Luciferase, at 2uM; format: functional, HepG2; details: tested at 2 uM

SMILES	INHIBITION [%]
O=C(c1cccn1Cc1cccs1)N1CCN(C(=O)C2CC2)CC1	-72.53
Cc1nc(C)c(CN(C)C2CCN(C(=O)OC(C)(C)C)CC2)s1	73.62
O=C(c1cccnc1)N1CCC2(CCN(C(=O)N3CCCC3)CC2)C1	-11.34
CN1CCCC2(CCN(S(=O)(=O)c3c(Cl)nc4sccn34)C2)C1=O (centres undefined)	66.11
CN(C)C(=O)CN1CCC2(CCN(C(=O)N(C)C)CC2)C1=O	54.01
Nc1cc(CCC2CN(Cc3ccc4cc[nH]c4c3)CCO2)ccn1 (centres undefined)	52.69
Cc1ccc(C(C)N(C)Cc2nc3c(cnn3C)c(=O)[nH]2)cc1 (centres undefined)	28.65
Cc1nn(C)c(N2CCOCC2)c1CNCc1ccoc1C	10.4
CCOC(=O)c1n[nH]cc1CN1CCCC(N(C)Cc2ccccc2)C1 (centres undefined)	52.3
OC1(c2ccccc2F)CCN(Cc2ccccc2N2CCCC2)CC1	14.73
CN1CCC(N(CCc2ccccc2)C(=O)COCC2CCCO2)CC1 (centres undefined)	42.79
Cc1cc2nc(CO[C@H]3CN(C4CCCCC4)C[C@H]3F)[nH]c2cc1C	18.65
CCC(NCc1ccccc1)c1ccccc1OCC(=O)NC (centres undefined)	-3.09
CN(C)c1cc(C(=O)NCC2(c3ccc(F)cc3)CC2)ccn1	87.73
CCN(CCCN1CCOCC1)C(=O)c1cnn(CC)c1	35.54
CCCOc1cc(C)ccc1NC(=O)NCCNC(C)=O	-3.26
COc1cccc(-c2n[nH]cc2CNC2CCN(C3CC3)CC2)c1	-13.89
Cc1ccc(C(N)c2cccc(S(C)(=O)=O)c2)cc1 (centres undefined)	54.92
c1ccc(COC[C@]23COC[C@H]2CN(c2ncccn2)C3)nc1	-19.09
Cc1nc(C)n(CC2CCCN2CC(=O)Nc2ccncc2)n1 (centres undefined)	-40.36
CCS(=O)(=O)CCN1CCC(N(C)Cc2ncc(C)o2)C1 (centres undefined)	31.55
CC(=O)c1c(C)nn(CC(=O)Nc2ccc(F)cc2)c1C	-16.43
Cc1ccc(CN2CC[C@@H]3O[C@@H](C(=O)N4CCN(C)CC4)C[C@@H]32)cc1	41.55
Cn1c(C2CC2)nc2c1CCN(Cc1nc3ccccc3s1)C2	14.59
Cc1nccc([C@H]2C[C@@H]3CCN(S(=O)(=O)N(C)C)C[C@H]3O2)n1	21.33

SMILES	INHIBITION [%]
O=C(NCc1ccccn1)[C@@]12CCO[C@@H]1CCN(c1ncccn1)C2	-20.87
Cc1ccn2ncc(C(=O)N3CCCC(c4cc(C)[nH]n4)C3)c2n1 (centres undefined)	18.91
Cc1nc(-c2c(-c3ccccc3)ncn2CCCN2CCOCC2)c[nH]1	64.9
Cc1nc(CN)cc(N2CCC(O)(c3ccc(Cl)cc3)CC2)n1	59.94
Cc1nc2ccnn2c(C)c1CCC(=O)N1CCN(C2CC2)CC1	26.4
CCc1csc(C2CCCN(C(=O)C3=NN(CC)C(=O)CC3)C2)n1 (centres undefined)	3.9
Cc1noc(C)c1S(=O)(=O)N1CCC(Oc2cccnn2)CC1	-12.23
CCCC(=O)Nc1ccc2c(c1)C1(CCOCC1)CN2CCOC	39.44
N[C@H]1CN(C(=O)Cc2ccc(Cl)c(Cl)c2)C[C@@H]1C1CC1	4.72
C[C@@H]1CN(C(=O)c2cnc(C3CC3)nc2)CC[C@@]1(O)C1CCOCC1	11.63
Cn1ccc2c(C(=O)N3CCC(C(N)=O)CC3)cccc21	40.31
Cc1noc(CN(CCO)Cc2cc(Br)ccc2F)n1	-18.92
CC(NC(=O)NCCCn1cccn1)c1cccnc1 (centres undefined)	-8.05
CCc1nnc(Nc2cccc(C3CCN(C)CC3)n2)s1	7.64
COc1ccnc(N2CCN(C(=O)CN3CCOCC3)CC2)n1	-19.35
CN(C)C(=O)CN1CCC2(CCN(C(=O)N3CCCC3)CC2)C1=O	-4.75
COCCN1CCN(Cc2cccc(C(=O)N(C)C)c2)CC1	21.83
N#CCCN1CC(O)CN(C(=O)c2cccc(C(F)(F)F)c2)CC1=O (centres undefined)	24.52
COCCCN1Cc2cccc(NC(=O)c3cc(F)ccc3F)c2C1	-9.01
CCC(NC(=O)c1cc(NC(C)=O)ccc1Cl)c1cc(C)ccn1 (centres undefined)	57.75
O=C1CC(NS(=O)(=O)c2ccc(Br)cc2)CN1 (centres undefined)	27.9
O=C(COCc1nc(-c2ccncc2)no1)N1CCCCC1	27.89
CCc1cc(=O)n(CC(=O)NCC2CCCO2)c(-c2cccc(F)c2)n1 (centres undefined)	23.65
CN(C)CCN1CC[C@@H]2O[C@@H](COCC(=O)N3CCCC3)CC[C@@H]21	-30.82
Cc1nc(C(C)C)sc1C(C)N(C)C(=O)c1ccc(=O)n(C)c1 (centres undefined)	-11.76

SMILES	INHIBITION [%]
Nc1nccnc1C1CN(C(=O)c2ccc3c(c2)OCO3)CCO1 (centres undefined)	50.32
Cc1nc(C2CCCN(C(=O)c3cccc4c3OCO4)C2)no1 (centres undefined)	27.31
COCC(=O)Nc1nn(Cc2ccc(F)cc2)cc1Cl	-20.28
O=C1COc2ccc(C(=O)NS(=O)(=O)c3ccccc3F)cc2N1	8.37
Fc1ccc(-c2noc(C3COCCO3)n2)cc1F (centres undefined)	-29.82
O=C1CCN(C(=O)C2(c3ccc(F)cc3)CCOCC2)CCN1	63.46
Cc1cccc(C(=O)NCc2ccccc2)n1	5.09
CCc1nnc2n1CCN(C(C(=O)N(CC)CC)c1ccccc1)C2 (centres undefined)	47.85
Cc1cc(C2CCC2)nc(N2CC(n3cccn3)C2)n1	52.6
CN(C)C(=O)CN1CCC2(CCN(S(C)(=O)=O)CC2)C1=O	39.73
O=C(NCC(=O)N1CCCC(n2cncn2)C1)OCc1ccccc1 (centres undefined)	21.64
COc1ccc(CN2CCc3sccc3C2C)cc1CN1CCOCC1 (centres undefined)	56.39
O=C(Cc1ccc2c(c1)OCCO2)N1CCCC(n2cccn2)C1 (centres undefined)	56.12
O=C(N1CCOCC1)N1CCc2ncnc(NC3CCC3)c2CC1	24.36
O=C(NCCCN1CCOCC1)c1ccnc(OCc2ccccc2)c1	-47.27
COc1ccc2c(c1)C1(CCN(Cc3cccnc3)CC1)N(C)CC2	64.92
CN(Cc1cnccn1)CC1CCOc2ccccc2C1 (centres undefined)	20.76
O=C1NCCCCC1Sc1nnc(C2CC2)n1C1CC1 (centres undefined)	58.24
O=C(C1CC1)N1CCN2C[C@@H](CO)[C@H](c3ccccc3)[C@H]2C1	14.45
CC(C)[C@@H]1CN(C(=O)C2(c3ccccc3)CCN(C)CC2)C[C@H]1C(=O)O	31.51
CC(C)N1CCOCC2(CCCN(C(=O)c3cncn3C)C2)C1 (centres undefined)	9.1
CN1CCC(Cc2noc(CCc3nc4ccccc4nc3O)n2)CC1	-14
O=C(Cc1ccsc1)N1CCC2(CCCN(CC3CCOCC3)C2)C1 (centres undefined)	32.04
O=C(NCCN1CCOCC1)c1ccn(COc2ccc(F)cc2)n1	-10.62
